From paper PMC6212790, “How bacterial xenogeneic silencer rok distinguishes foreign from self DNA in its resident genome” come the findings set out here.

In all, about 33,000 sequences were measured (“e-score”: median about -0.037, highest 2% from about 0.34 on). What follows is part of a selection rich in the highest values, with near analogues and random picks from the rest.

This test has as its target T1, GST-Rok (full length) (Bacillus subtilis subsp. subtilis str. …, UniProt O34857 1-191).
T1 sequence: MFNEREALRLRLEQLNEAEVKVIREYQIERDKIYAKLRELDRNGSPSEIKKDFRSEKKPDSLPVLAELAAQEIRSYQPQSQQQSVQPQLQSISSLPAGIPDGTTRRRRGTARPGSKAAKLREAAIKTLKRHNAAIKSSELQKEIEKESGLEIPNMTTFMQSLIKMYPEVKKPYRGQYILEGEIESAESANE
The test can be described thus: protein binding microarray; Rok is a gene silencer of Bacillus subtilis; high values mean tight binding. The following applies: protein: recombinant; tags: GST (pTH5325, pDEST15-Magic modified); dsDNA, one strand shown. In outline: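 Each has a 25-mer constant primer and a 35-mer variable part from a de Bruijn sequence of order 10, covering every non-palindromic 8-mer at least 32 times (palindromic 16). Preference for each 8-mer is given as a rank-based, unitless enrichment score (E-score). Its range runs from 0.5 (most favored) to −0.5 (most disfavored).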
Regarding GAGCTATA, the binding signal came to 0.145 E-score.

For CAGTAACG, the binding signal was found to be 0.112 E-score.

ATGAATTA: the binding signal amounted to 0.353 E-score.

Take AAGTATAT: the binding signal was 0.348 E-score.

ACCGATAG: the binding signal is 0.0776 E-score.

Consider ATATAGTG, for which the binding signal is 0.274 E-score.

For GGTAGCGA, the binding signal was found to be 0.0576 E-score.

With AATGGTAT, the binding signal is 0.309 E-score.

Turning to ACGACATG, the binding signal amounted to 0.136 E-score.

As to ATACGATC, the binding signal was found to be 0.0843 E-score.

Take GCTCTCAA: the binding signal worked out at -0.174 E-score.

ACGAGTTG: the binding signal worked out at 0.149 E-score.

GTGATTTA: the binding signal was determined as 0.06 E-score.

For the sequence ATGTCGCG, the binding signal was -0.0435 E-score.

For the sequence CACTACTA, the binding signal is 0.354 E-score.

Consider AGTTGCGA, for which the binding signal was 0.0582 E-score.

Consider TTATATAA, for which the binding signal is 0.399 E-score.

For CATTCTAC, the binding signal came to 0.407 E-score.

As to ATAGGTAC, the binding signal is 0.219 E-score.

Consider CGATATAC, for which the binding signal worked out at 0.239 E-score.

For CTAGATAA, the binding signal worked out at 0.302 E-score.

As for ACTAGAGA, the binding signal amounted to -0.0107 E-score.

As for ATGGGCCG, the binding signal is -0.146 E-score.

As for CTCTAAAC, the binding signal was 0.0676 E-score.

Take GACACGAC: the binding signal amounted to -0.0441 E-score.

For ACGGTAGA, the binding signal amounted to 0.365 E-score.

As for CCGGTCGA, the binding signal turned out to be -0.102 E-score.

CAAATCTG: the binding signal came out at -0.00951 E-score.

On to GTATTGTA, for which the binding signal is 0.238 E-score.

As for ATAGAAAC, the binding signal came out at 0.288 E-score.

For the sequence ACCGGTAA, the binding signal was determined as 0.255 E-score.

Turning to CAAACTCC, the binding signal is -0.0836 E-score.

Consider CGCGGCAA, for which the binding signal was 0.00655 E-score.

On to ACAGGTCT, for which the binding signal amounted to -0.119 E-score.

For AACCATAA, the binding signal worked out at 0.0915 E-score.

Take ACGTATCA: the binding signal came out at 0.0936 E-score.

For the sequence ACGGTAGC, the binding signal was found to be 0.139 E-score.

As for CTATTCTA, the binding signal was determined as 0.128 E-score.

For the sequence AAGCTTGT, the binding signal was found to be 0.0413 E-score.

Take CTAGCTAA: the binding signal came out at 0.133 E-score.

In the case of AAACATAG, the binding signal was found to be 0.247 E-score.

For GGGGTAGA, the binding signal was found to be 0.011 E-score.

On to AGCTGAAG, for which the binding signal is 0.0654 E-score.

For the sequence ACTTACAT, the binding signal amounted to 0.349 E-score.

Turning to ACTTGTCT, the binding signal was -0.00713 E-score.

ATGGTATC: the binding signal worked out at 0.165 E-score.

Turning to TACTAGGA, the binding signal came to 0.183 E-score.

With AGTAACTA, the binding signal came out at 0.421 E-score.

Turning to AAGTCGCC, the binding signal stood at -0.0852 E-score.

Take ACGATATA: the binding signal amounted to 0.298 E-score.

As to ACTCTCCA, the binding signal is -0.0297 E-score.

In the case of ACCTAGAC, the binding signal came out at 0.0548 E-score.

AGGCGCTA: the binding signal came to -0.15 E-score.

Regarding AGTTCTAC, the binding signal amounted to 0.383 E-score.

For CCTATCAC, the binding signal is 0.0828 E-score.

On to CTAATCGC, for which the binding signal came to 0.18 E-score.

On to GCAATACA, for which the binding signal was 0.115 E-score.

As for CTATATCC, the binding signal stood at 0.0894 E-score.

With ATTCGTTA, the binding signal was determined as 0.228 E-score.

For GTATAAAA, the binding signal worked out at 0.343 E-score.

As for CCAATGGG, the binding signal came out at -0.118 E-score.

Regarding CTAGCGTC, the binding signal is -0.0555 E-score.

For the sequence AAACTCTC, the binding signal came to 0.106 E-score.

With AGGTAGTA, the binding signal stood at 0.364 E-score.

ATAGTATA: the binding signal was 0.278 E-score.

Consider ACTACTAT, for which the binding signal is 0.465 E-score.

Regarding AGGACTAC, the binding signal came out at -0.0384 E-score.

ACAAATTA: the binding signal turned out to be 0.338 E-score.

AAATTTAC: the binding signal is 0.336 E-score.

Consider ACAAATTC, for which the binding signal came out at 0.238 E-score.

CTCATAAG: the binding signal is -0.129 E-score.

For ATATATGC, the binding signal turned out to be 0.338 E-score.

In the case of CGAAGAAA, the binding signal is 0.195 E-score.

For the sequence CATGTAGG, the binding signal is 0.116 E-score.

For the sequence GTGTAGTA, the binding signal came to 0.379 E-score.

As to CATATGGA, the binding signal turned out to be -0.0847 E-score.

Consider CTCACAGA, for which the binding signal amounted to -0.131 E-score.

Take ATTAGAAA: the binding signal was 0.233 E-score.

Regarding ATATTTAA, the binding signal came out at 0.387 E-score.

In the case of CTATTGTA, the binding signal is 0.381 E-score.

In the case of ATGTACAT, the binding signal amounted to 0.409 E-score.

Consider ACTAGTTG, for which the binding signal is 0.313 E-score.

For AAAACGAC, the binding signal was determined as -0.0861 E-score.

With AGAGCTGC, the binding signal is -0.0428 E-score.

Take GATAGACA: the binding signal was -0.0476 E-score.

In the case of AATTACCT, the binding signal stood at 0.357 E-score.

Turning to GATATAAA, the binding signal was 0.33 E-score.

Consider GAATGTAC, for which the binding signal is 0.303 E-score.

For the sequence GAATAGTA, the binding signal came out at 0.285 E-score.

As for GTTATCTA, the binding signal was 0.285 E-score.

Turning to CGATACGA, the binding signal came out at -0.0427 E-score.

As for ACTACTCA, the binding signal is 0.281 E-score.

Regarding ACTAGTCT, the binding signal came out at 0.248 E-score.

Take TAATAGCA: the binding signal is 0.257 E-score.
